# Reference: the supplement of paper PMC8728848
# About 410 targets per protein were measured; listed, in parts, are those with the strongest signals and a random draw of the rest.
# Key:
# Assay in all cases: glycan array binding signal (z-score within array); higher = stronger binding
# Conditions in all cases: glycan notation: IUPAC condensed, linker removed
# Fuc(a1-2)[Gal(a1-3)]Gal = target: Fuc(a1-2)[Gal(a1-3)]Gal
# Procedure, shortened: (§1)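 From the Consortium for Functional Glycomics database, 3228 arrays were curated, keeping only those whose protein sequence was available. Binding is given as a within-array Z-score averaged across arrays sharing a protein sequence and across linkers. Negative Z-scores can be read as non-binding.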
# [1] = target: Fuc(a1-2)[Gal(a1-4)]Gal(b1-4)GlcNAc
# Procedure, shortened: as §1
# [2] = target: Fuc(a1-2)[GalNAc(a1-3)]Gal(b1-3)GlcNAc
# Procedure, shortened: as §1
# [3] = target: Fuc(a1-3)[Gal(b1-4)]GlcNAc(b1-4)Gal(b1-4)[Fuc(a1-3)]GlcNAc(b1-4)Gal(b1-4)[Fuc(a1-3)]GlcNAc
# Procedure, shortened: as §1
# Gal(a1-3)Gal(b1-4)Glc = target: Gal(a1-3)Gal(b1-4)Glc
# Procedure, shortened: as §1
# Gal(a1-4)Gal(b1-4)GlcNAc = target: Gal(a1-4)Gal(b1-4)GlcNAc
# Procedure, shortened: as §1
# [4] = target: Gal(b1-3)[Fuc(a1-4)]GlcNAc
# Procedure, shortened: as §1
# [5] = target: Gal(b1-3)[GlcNAc(b1-6)]GalNAc
# Procedure, shortened: as §1
# GalNAc(b1-3)GalNAc = target: GalNAc(b1-3)GalNAc
# Procedure, shortened: as §1
# GalNAc(b1-4)GlcNAc = target: GalNAc(b1-4)GlcNAc
# Procedure, shortened: as §1
# GlcNAc(b1-3)Gal = target: GlcNAc(b1-3)Gal
# Procedure, shortened: as §1
# GlcNAc(b1-3)GalNAc = target: GlcNAc(b1-3)GalNAc
# Procedure, shortened: as §1
# [6] = target: GlcNAc(b1-3)[GlcNAc(b1-6)]Gal(b1-4)GlcNAc
# Procedure, shortened: as §1
# Neu5Ac(a2-3)Gal(b1-4)Glc = target: Neu5Ac(a2-3)Gal(b1-4)Glc
# Procedure, shortened: as §1
# [7] = target: Neu5Ac(a2-3)Gal(b1-4)GlcNAc(b1-3)Gal(b1-4)GlcNAc
# Procedure, shortened: as §1
# [8] = target: Neu5Ac(a2-3)Gal(b1-4)GlcNAc(b1-3)Gal(b1-4)[Fuc(a1-3)]GlcNAc
# Procedure, shortened: as §1
# Neu5Ac(b1-6)GalNAc = target: Neu5Ac(b1-6)GalNAc
# Procedure, shortened: as §1
# Fuc(a1-3)GlcNAc = target: Fuc(a1-3)GlcNAc
# Procedure, shortened: as §1
# [9] = target: Gal(b1-3)[Neu5Ac(a2-6)]GalNAc
# Procedure, shortened: as §1
# [10] = target: Gal(b1-4)GlcNAc(b1-6)GalNAc
# Procedure, shortened: as §1
# Glc(b1-4)Glc = target: Glc(b1-4)Glc
# Procedure, shortened: as §1
# [11] = target: GlcNAc(b1-4)[GlcNAc(b1-6)]GalNAc
# Procedure, shortened: as §1
# [12] = target: Man(a1-2)Man(a1-6)[Man(a1-3)]Man(a1-6)[Man(a1-2)Man(a1-2)Man(a1-3)]Man(b1-4)GlcNAc(b1-4)GlcNAc
# Procedure, shortened: as §1
# [13] = target: Neu5Ac(a2-3)Gal(b1-3)GalNAc
# Procedure, shortened: as §1
# [14] = target: Neu5Ac(a2-3)Gal(b1-3)[Neu5Ac(a2-6)]GalNAc
# Procedure, shortened: as §1
# [15] = target: Neu5Ac(a2-6)Gal(b1-4)GlcNAc
# Procedure, shortened: as §1
# [16] = target: Neu5Ac(a2-8)Neu5Ac(a2-3)Gal(b1-4)Glc
# Procedure, shortened: as §1
# [17] = target: Neu5Ac9Ac(a2-6)Gal(b1-4)GlcNAc
# Procedure, shortened: as §1
# [18] = target: Fuc(a1-2)[Gal(a1-3)]Gal(b1-4)Glc
# Procedure, shortened: as §1
# [19] = target: Fuc(a1-3)[GalNAc(b1-4)]GlcNAc
# Procedure, shortened: as §1
# Gal(a1-3)GalNAc = target: Gal(a1-3)GalNAc
# Procedure, shortened: as §1
# Gal(b1-3)GalNAc = target: Gal(b1-3)GalNAc
# Procedure, shortened: as §1
# [20] = target: Gal(b1-3)GalNAc(b1-4)[Neu5Ac(a2-3)]Gal(b1-4)Glc
# Procedure, shortened: as §1
# [21] = target: Gal(b1-3)GlcNAc(b1-3)Gal(b1-4)GlcNAc
# Procedure, shortened: as §1
# Gal3S(b1-3)GalNAc = target: Gal3S(b1-3)GalNAc
# Procedure, shortened: as §1
# Gal6S(b1-4)GlcNAc = target: Gal6S(b1-4)GlcNAc
# Procedure, shortened: as §1
# [22] = target: GalNAc(b1-4)GlcNAc(b1-2)Man(a1-3)[GalNAc(b1-4)GlcNAc(b1-2)Man(a1-6)]Man(b1-4)GlcNAc(b1-4)GlcNAc
# Procedure, shortened: as §1
# GlcA(b1-6)Gal = target: GlcA(b1-6)Gal
# Procedure, shortened: as §1
# [23] = target: GlcNAc(a1-4)Gal(b1-4)GlcNAc(b1-3)Gal(b1-4)Glc
# Procedure, shortened: as §1
# [24] = target: GlcNAc(b1-2)Man(a1-3)[GlcNAc(b1-2)Man(a1-6)]Man(b1-4)GlcNAc(b1-4)[Fuc(a1-6)]GlcNAc
# Procedure, shortened: as §1
# [25] = target: GlcNAc(b1-3)Gal(b1-4)GlcNAc(b1-3)Gal(b1-4)GlcNAc
# Procedure, shortened: as §1
# [26] = target: GlcNAc(b1-4)GlcNAc(b1-4)GlcNAc(b1-4)GlcNAc(b1-4)GlcNAc
# Procedure, shortened: as §1
# Kdn(a2-3)Gal(b1-3)GalNAc = target: Kdn(a2-3)Gal(b1-3)GalNAc
# Procedure, shortened: as §1
# [27] = target: Man(a1-2)Man(a1-3)[Man(a1-2)Man(a1-6)]Man(a1-6)[Man(a1-2)Man(a1-2)Man(a1-3)]Man(b1-4)GlcNAc(b1-4)GlcNAc
# Procedure, shortened: as §1
# Man(a1-3)[Man(a1-6)]Man = target: Man(a1-3)[Man(a1-6)]Man
# Procedure, shortened: as §1
# [28] = target: Neu5Ac(a2-3)Gal(b1-3)GalNAc(b1-3)Gal(a1-4)Gal(b1-4)Glc
# Procedure, shortened: as §1
# [29] = target: Neu5Ac(a2-3)Gal(b1-3)[Fuc(a1-4)]GlcNAc(b1-3)Gal(b1-3)[Fuc(a1-4)]GlcNAc
# Procedure, shortened: as §1
# [30] = target: Neu5Ac(a2-3)Gal(b1-4)GlcNAc(b1-2)Man(a1-3)[Neu5Ac(a2-6)Gal(b1-4)GlcNAc(b1-2)Man(a1-6)]Man(b1-4)GlcNAc(b1-4)GlcNAc
# Procedure, shortened: as §1
# [31] = target: Neu5Ac(a2-3)Gal(b1-4)GlcNAc6S
# Procedure, shortened: as §1
# [32] = target: Neu5Ac(a2-3)Gal(b1-4)[Fuc(a1-3)]GlcNAc(b1-6)[Neu5Ac(a2-3)Gal(b1-3)]GalNAc
# Procedure, shortened: as §1
# [33] = target: Neu5Ac(a2-3)Gal6S(b1-4)GlcNAc
# Procedure, shortened: as §1
# [34] = target: Neu5Ac(a2-6)Gal(b1-4)GlcNAc(b1-2)Man(a1-6)Man(b1-4)GlcNAc(b1-4)GlcNAc
# Procedure, shortened: as §1
# [35] = target: Neu5Ac(a2-8)Neu5Ac(a2-3)[GalNAc(b1-4)]Gal(b1-4)Glc
# Procedure, shortened: as §1
# [36] = target: Neu5Ac(a2-8)Neu5Ac(a2-8)Neu5Ac
# Procedure, shortened: as §1
binder,measurement,setting,value
"F17bG (Escherichia coli), Q47200 (protein) MTNFYKVFLAVFILVCCNISHAVVSFIGSTENDVGPSQGSYSSTHAMDNLPFVYNTGYNIGYQNANVWRIGGGFCVGLDGKVDLPVVGSLDGQSIYGLTEEVGLLIWMGDTNYSRGTAMSGNSWENVFSGWCVGNYLSTQGLSVHVRPVILKRNSSAQYSVQKTSIGSIRMRPYNGSSAGSVQTTVNFSLNPFTLNDTVTSCRLLTPSAVNVSLAAISAGQLPSSGDEVVAGTTSLKLQCDAGVTVWATLTDATTPSNRSDILTLTGASTATGVGLRIYKNTDSTPLKFGPDSPVKGNENQWQLSTGTETSPSVRLYVKYVNTGEGINPGTVNGISTFTFSYQ",glycan array binding signal (z-score),Fuc(a1-2)[Gal(a1-3)]Gal,-0.551
same,glycan array binding signal (z-score),[1],-0.657
same,glycan array binding signal (z-score),[2],-0.567
same,glycan array binding signal (z-score),[3],-0.507
same,glycan array binding signal (z-score),Gal(a1-3)Gal(b1-4)Glc,-0.565
same,glycan array binding signal (z-score),Gal(a1-4)Gal(b1-4)GlcNAc,-0.527
same,glycan array binding signal (z-score),[4],-0.578
same,glycan array binding signal (z-score),[5],1.08
same,glycan array binding signal (z-score),GalNAc(b1-3)GalNAc,4.47
same,glycan array binding signal (z-score),GalNAc(b1-4)GlcNAc,-0.391
same,glycan array binding signal (z-score),GlcNAc(b1-3)Gal,4.21
same,glycan array binding signal (z-score),GlcNAc(b1-3)GalNAc,3.86
same,glycan array binding signal (z-score),[6],5.83
same,glycan array binding signal (z-score),Neu5Ac(a2-3)Gal(b1-4)Glc,-0.498
same,glycan array binding signal (z-score),[7],0.462
same,glycan array binding signal (z-score),[8],0.05
same,glycan array binding signal (z-score),Neu5Ac(b1-6)GalNAc,-0.298
"TES70 (Toxocara canis), Q9XYV5 (protein) MISVVLVAIALQISGSYAGACNSINDCGLFETCVNNMCVPDNMGCPMPCQAGQVCVPPNCVAAPAPQPVTTTTAAATTTTSARGRCNANAQCGAFEVCVNGMCQPNNAGCNPPCAANQVCVAPNCVPAPIPPPAQSTTTAPATTRAPPSCPPSWSPFSGHCYYVAVGSFLFNQASDWCTQTNSRPVWFDQSNVGTFGAELYFINVLAASRGVQTYWLGLNRQFGQWVWTNGSPLIFSNWRGSEPDGCCGGNVTCALVNYANPFGQWDDAGCGNIWRNPQGFICKKPLA",glycan array binding signal (z-score),Fuc(a1-2)[Gal(a1-3)]Gal,-0.052
same,glycan array binding signal (z-score),Fuc(a1-3)GlcNAc,-0.169
same,glycan array binding signal (z-score),[9],0.002
same,glycan array binding signal (z-score),[10],0.229
same,glycan array binding signal (z-score),Glc(b1-4)Glc,-0.156
same,glycan array binding signal (z-score),[11],0.013
same,glycan array binding signal (z-score),[12],-0.137
same,glycan array binding signal (z-score),[13],0.672
same,glycan array binding signal (z-score),[14],-0.065
same,glycan array binding signal (z-score),[15],6.41
same,glycan array binding signal (z-score),[16],-0.14
same,glycan array binding signal (z-score),[17],-0.172
"Sialidase (Vibrio cholerae), P37060 (protein) GAMALFDYNATGDTEFDSPAKQGWMQDNTNNGSGVLTNADGMPAWLVQGIGGRAQWTYSLSTNQHAQASSFGWRMTTEMKVLSGGMITNYYANGTQRVLPIISLDSSGNLVVEFEGQTGRTVLATGTAATEYHKFELVFLPGSNPSASFYFDGKLIRDNIQPTASKQNMIVWGNGSSNTDGVAAYRDIKFEIQGDALNGSMALFDYNATGDTEFDSPAKQGWMQDNTNNGSGVLTNADGMPAWLVQGIGGRAQWTYSLSTNQHAQASSFGWRMTTEMKVLSGGMITNYYANGTQRVLPIISLDSSGNLVVEFEGQTGRTVLATGTAATEYHKFELVFLPGSNPSASFYFDGKLIRDNIQPTASKQNMIVWGNGSSNTDGVAAYRDIKFEIQGDLQALGMALFDYNATGDTEFDSPAKQGWMQDNTNNGSGVLTNADGMPAWLVQGIGGRAQWTYSLSTNQHAQASSFGWRMTTEMKVLSGGMITNYYANGTQRVLPIISLDSSGNLVVEFEGQTGRTVLATGTAATEYHKFELVFLPGSNPSASFYFDGKLIRDNIQPTASKQNMIVWGNGSSNTDGVAAYRDIKFEIQGD",glycan array binding signal (z-score),[18],-0.115
same,glycan array binding signal (z-score),Fuc(a1-3)GlcNAc,-0.622
same,glycan array binding signal (z-score),[19],-0.6
same,glycan array binding signal (z-score),Gal(a1-3)GalNAc,-0.472
same,glycan array binding signal (z-score),Gal(b1-3)GalNAc,-0.469
same,glycan array binding signal (z-score),[20],0.396
same,glycan array binding signal (z-score),[21],-0.474
same,glycan array binding signal (z-score),[4],-0.364
same,glycan array binding signal (z-score),Gal3S(b1-3)GalNAc,-0.567
same,glycan array binding signal (z-score),Gal6S(b1-4)GlcNAc,-0.619
same,glycan array binding signal (z-score),[22],-0.622
same,glycan array binding signal (z-score),GlcA(b1-6)Gal,-0.085
same,glycan array binding signal (z-score),[23],-0.574
same,glycan array binding signal (z-score),[24],-0.267
same,glycan array binding signal (z-score),[25],0.631
same,glycan array binding signal (z-score),[26],-0.605
same,glycan array binding signal (z-score),Kdn(a2-3)Gal(b1-3)GalNAc,-0.286
same,glycan array binding signal (z-score),[27],0.193
same,glycan array binding signal (z-score),Man(a1-3)[Man(a1-6)]Man,-0.644
same,glycan array binding signal (z-score),[28],-0.275
same,glycan array binding signal (z-score),[29],5.53
same,glycan array binding signal (z-score),[14],2.8
same,glycan array binding signal (z-score),[30],6.62
same,glycan array binding signal (z-score),[7],4.64
same,glycan array binding signal (z-score),[31],2.73
same,glycan array binding signal (z-score),[32],0.955
same,glycan array binding signal (z-score),[33],6.38
same,glycan array binding signal (z-score),[34],1.84
same,glycan array binding signal (z-score),[35],-0.257
same,glycan array binding signal (z-score),[36],0.113
